VP16 counter – Gal4-VP16 reporter inhibition counter-screen | Drosophila S2 Gal4-VP16 UAS-luciferase, luminescence, 20 h | 310,000 compounds, 3.5% hits | Potency, µM (doses to about 53.6 µM), actives largely listed as inhibitors;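 further: Gal4-VP16 expression switched on by copper sulfate through the metallothionein promoter; nearly all actives have a fitted effect of over 50% in size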
SW480 rereplic – DNA re-replication induction in SW480 cells; Potency, µM (top dose mostly 46.1 µM), hits mostly activators; 340,000 compounds, 1.8% hits; SW480 DNA re-replication, Hoechst DNA content imaging, 48 h; further: nearly all actives have a fitted effect of over 55% in size
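Per well, 250 cells were exposed to pinned compound for 48 hr. Nuclear DNA was visualised with Hoechst (40 min, 37 C) and total object intensity recorded by fluorescence scanning.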
MCF10A rereplic – induces DNA re-replication in MCF 10a normal breast cells. MCF 10A DNA re-replication, Hoechst nuclear intensity, 48 h. Potency, µM (top dose mostly 46.1 µM), actives largely listed as activators. 350,000 compounds, 2.9% hits; further: nearly all actives have a fitted effect of over 50% in size
RORgamma inh – blocks mouse ROR gamma transcriptional activity; P51450; Drosophila S2 Gal4-RORgamma UAS-luciferase reporter, 20 h; Potency, µM (titrated, usually from 53.6 µM), usual class: inhibitors; 310,000 compounds, 5.4% hits; AID 2551; further: nearly all actives have a fitted effect of over 60% in size
Target sequence (P51450 whole entry, looked up, the tested form may be a part): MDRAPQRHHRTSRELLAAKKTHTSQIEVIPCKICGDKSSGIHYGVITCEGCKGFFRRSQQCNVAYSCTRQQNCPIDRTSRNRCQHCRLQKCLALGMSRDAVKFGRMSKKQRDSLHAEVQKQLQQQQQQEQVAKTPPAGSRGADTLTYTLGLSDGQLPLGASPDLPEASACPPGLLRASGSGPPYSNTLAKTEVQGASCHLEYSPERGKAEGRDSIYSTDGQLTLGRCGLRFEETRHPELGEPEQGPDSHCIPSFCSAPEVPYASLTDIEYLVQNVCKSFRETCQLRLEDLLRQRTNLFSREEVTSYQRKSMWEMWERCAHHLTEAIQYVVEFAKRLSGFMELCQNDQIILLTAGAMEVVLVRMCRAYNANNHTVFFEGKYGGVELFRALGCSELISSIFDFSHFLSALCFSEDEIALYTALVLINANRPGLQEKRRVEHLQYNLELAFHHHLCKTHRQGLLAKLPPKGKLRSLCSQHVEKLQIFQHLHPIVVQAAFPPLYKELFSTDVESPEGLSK
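Schneider cells (Drosophila), stable Gal4 DBD–ROR gamma + UAS-luc; 1 hr cmpd preincubation; Cu2+ induction 700 uM final; 20 hr ambient; luminescence.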
ELG1 repair inh – inhibitors of ELG1-dependent DNA repair in HEK293T cells | HEK293T ELG1-luciferase reporter, luminescence, 16 h; DNA damage induced by 5-fluorouridine | Potency, µM (doses to about 46.1 µM), actives largely listed as inhibitors | 330,000 compounds, 2.3% hits; further: nearly all actives have a fitted effect of over 55% in size
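5-Fluorouridine DNA damage + compound/DMSO, 2,000 cells/well, 16 h, 37 °C/5% CO2. ONE-Glo, 30 min RT, luminescence. Readout = decrease in reporter signal.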
A number is an active result; . = inactive; ? = inconclusive; / = not tested or not shown; [ ] = another dose, or the depositor's remark. In the library only some 10% were active in any assay of this set; here they are far more common. The call rests on the fitted dose curve; in most records, active means well fitted curve in the direction sought with a large enough effect; inconclusive means small, poorly fitted or top-dose-only effect, or another doubt; inactive means no such curve, though single readings can be large; an effect the other way counts as inactive or inconclusive.

SMILES	VP16 counter	SW480 rereplic	MCF10A rereplic	RORgamma inh	ELG1 repair inh
Cc1ccccc1C(=O)N1CCC(C(=O)NC2CCCCC2)CC1	.	.	.	.	?
COc1ccc(CCNC(=O)C(=O)NCC2OCCN2S(=O)(=O)c2cc(F)ccc2F)cc1OC (centres undefined)	.	.	.	.	?
Cc1cccc(-c2cc(C(=O)NCc3ccccn3)c3ccccc3n2)c1	.	.	.	.	16.4µM
COc1ccccc1C(=O)C1CCCN(C(=O)CN2CCCCC2=O)C1 (centres undefined)	.	.	.	.	.
Cc1nc(N2CCN(C(=O)c3ccco3)CC2)c2c3c(sc2n1)CCCC3	.	.	.	.	18µM
CC(=NNc1ccccc1)C(C)=NNc1ccccc1	/	.	.	/	/
O=C(COC(=O)c1ccc(F)cc1)NCc1ccc(F)cc1	/	.	.	/	.
CC(OC(=O)Cc1n[nH]c(=O)c2ccccc12)C(=O)Nc1cccc([N+](=O)[O-])c1 (centres undefined)	.	.	.	.	.
CCOC(=O)c1cnc(-n2nc(C)cc2C)nc1N1CCOCC1	11µM	.	.	.	.
Cc1cccn2c(=O)c3cc(C(=O)NCc4ccccc4)c(=N)n(CCCN4CCOCC4)c3nc12	/	5.2µM	.	/	/
CCN(CC)CCNC(=O)c1ccc(NC(=O)c2ccc3c(c2)CCC3)cc1	.	18µM	.	.	?
COc1ccc(-c2nn(-c3ccccc3)cc2C(=O)O)cc1OC	?	.	.	.	.
O=C(Nc1cccc(C(F)(F)F)c1)c1ccc(-n2cncn2)nc1	.	.	.	.	?
COc1ccccc1NC(=O)C1C2C=CC(C2)C1C(=O)NCc1cccnc1 (centres undefined)	.	.	4.61µM	.	.
Cc1ccc2ccccc2c1[N+](=O)[O-]	.	/	/	.	/
NC(=O)C1(Nc2ccc(Cl)cc2)CCCC1	/	.	.	/	/
Nc1nc(-c2cc(O)ccc2[N+](=O)[O-])cc(-c2ccccc2)c1[N+](=O)[O-]	12.6µM	23.1µM	1.84µM	?	.
CCCn1c(SCC(=O)N(CC)c2c(N)n(Cc3ccccc3)c(=O)[nH]c2=O)nnc1-c1ccncc1	/	.	.	/	/
FC(F)(F)c1ccccc1-n1c(CN2CCCCC2)n[nH]c1=S	.	.	.	11µM	.
Cc1nn(CC(=O)NC2CC2)c(C)c1S(=O)(=O)NC(C)(C)C	/	.	.	/	.
CC(C)C(NS(=O)(=O)c1cccc2nsnc12)C(=O)Nc1nc2ccc(Cl)cc2s1 (centres undefined)	?	.	.	22µM	.
S=c1[nH]c(-c2ccc(Cl)cc2)cs1	.	.	.	7.1µM	?
Cc1ccc2cc(COC(=O)C3CCCO3)c(=O)[nH]c2c1 (centres undefined)	.	.	.	.	.
C[C@@H]1CN([C@H](C)CO)C(=O)c2cc(NC(=O)Nc3ccc(C(F)(F)F)cc3)ccc2O[C@H]1CN(C)Cc1ccc(Cl)c(Cl)c1	/	.	?	/	?
Cc1ccnc(NS(=O)(=O)c2cc(C(F)(F)F)ccc2Cl)c1	.	/	/	.	.
SMILES	VP16 counter	SW480 rereplic	MCF10A rereplic	RORgamma inh	ELG1 repair inh
O[C@@H]1CO[C@H]2C1OC[C@@H]2O (some centres undefined)	.	/	/	.	/
CC(C)N1C(=O)/C(=C/c2nc3ccccc3c(=O)n2-c2ccccc2)c2ccccc21	.[0.365 µM]	?	16µM	?	21µM
COc1ccc(C(=O)On2c(-c3ccc(Br)cc3)nc3ccccc3c2=O)cc1	5µM	?	9.2µM	7.1µM	?
Cc1ccc(-c2cc(C(=O)n3cnc4ccccc43)c3ccccc3n2)cc1C	12.6µM	.	.	10µM	?
COc1ccc(-c2csc(NC(=S)NC(=O)/C=C/c3ccc(C(C)C)cc3)n2)cc1OC	7.9µM	?	.	4µM	.
O=C(/C=C/c1ccccc1)Nc1cccc(C(=O)O)c1	5.6µM	.	.	4µM	?
CCN(CC)S(=O)(=O)c1ccc(C(=O)NCC(=O)NC2CC2)cc1	/	.	.	/	.
COC(=O)[C@@H]1Cc2c([nH]c3ccccc23)C(C)(C)N1C(=O)CCl	.	6.51µM	18.4µM	.	?
Cc1ccc(/C=N/Nc2ccc(C(=O)O)cc2)o1	0.398µM	?	.	0.316µM	?
CCCCCCSc1ccc(-c2nc3ccc(C)cn3c2NCc2ccccc2)cc1OC	/	?	.	/	?
CCOC(=O)C1=C(C)NC(C)=C(C(=O)OCC)C1C(=O)OCC(=O)NCc1ccccc1OC	/	.	.	/	12µM
Cc1cc(C)nc(Nc2ccc(C(=O)O)cc2)n1	?	.	.	.	?
O=C(NCCCN=C1NS(=O)(=O)c2ccccc21)c1ccc(Cl)cc1	.	.	.	.	.
Cc1cccc2cc(/C=N/Nc3ccc(C(=O)O)cc3)c(Cl)nc12	.	.	3.7µM	?	?
Nc1c(C(=O)CSc2nc(-c3ccccc3)cs2)c(=O)[nH]c(=O)n1C1CC1	/	.	.	/	.
CC(=O)c1c(N2CCOCC2)nc2ccc(Cl)cc2c1-c1ccccc1	.	.	14.6µM	?	?
Cn1c(CSCCOc2ccccc2)n[nH]c1=S	?	.	.	1µM	.
CCOC(=O)C(CC(=O)Nc1nc(C(C)=O)c(C)s1)C(C)c1ccccc1 (centres undefined)	.	.	.	.	?
CCN(C[C@H]1N[C@@](CC)(C(=O)OC)[C@H]2C(=O)N(Cc3ccccc3)C(=O)[C@@H]12)C(=O)NC(C)C	/	.	.	/	.
COc1ccccc1CNC(=O)CSc1nn2c(=O)c(C(C)(C)C)nnc2s1	?	.	.	10µM	.
S=C(NCCc1ccccc1)Nc1ccccn1	3.2µM	.	.	1.1µM	?
COc1cccc(-c2nnc(NC(C)=O)o2)c1	?	.	.	?	?
Cc1ccc(NC(=O)CN(C)S(=O)(=O)c2ccc3c(c2)n(C)c(=O)c(=O)n3C)cc1	.	?	?	.	.
COc1ccc(Nc2nc(N3CCN(S(C)(=O)=O)CC3)nc3ccccc23)c(OC)c1	.	.[1.84 µM]	.	.	?
O=C(CS(=O)(=O)c1ccccc1)c1cc2cc(F)ccc2oc1=O	?	.	.	.	.
SMILES	VP16 counter	SW480 rereplic	MCF10A rereplic	RORgamma inh	ELG1 repair inh
COc1ccccc1N1CCN(C(=O)CSc2nc3ccccc3c(=O)n2CC2CCCO2)CC1 (centres undefined)	.	.	.	.	23.1µM
CCCCCc1ccc(S(=O)(=O)Nc2cc(C)ccn2)cc1	.	.[9.22 µM]	.	.	10µM
Cc1ccc(C(=O)NNC(=S)Nc2cccc3ccccc23)s1	.	.[9.22 µM]	.	0.794µM	?
COCCn1c(SCC(=O)Nc2ccc3c(c2)OCCO3)nnc1-c1ccncc1	/	.	.	/	.
CC1(C)CC(=O)C2=C(C1)NC(=S)C(C#N)C21CCCCC1 (centres undefined)	.	.	.	10µM	.
Cc1nn(C)cc1/C=N/NC(=O)C1(O)c2ccccc2-c2ccccc21	3.55µM	.	.	.	.
Cn1c(-c2sc3cc(C(F)(F)F)cnc3c2-c2ccccn2)n[nH]c1=S	.	.	.	?	.
COCCCNC(=S)N1CCN(C(c2ccccc2)c2ccccc2)CC1	?	.	.	16µM	.
